Shown is part of a subset that was picked to be rich in hits.
KDM5B inhibitor: Primary screen for KDM5B Histone Demethylases FDH-coupled qHTS. KDM5B demethylase, FDH-coupled NADH fluorescence (FDH is formaldehyde dehydrogenase). Lysine-specific demethylase 5B (Homo sapiens), Q9UGL1. Potency, µM (doses to about 57.7 µM), hits mostly inhibitors. hit rate 2.6% among 220,000. AID 1347165, 2019; active means well fitted inhibition curve with a large enough effect; further: 0% is about no effect; nearly all actives have a fitted effect of over 70% in size
Target sequence (Q9UGL1 whole entry, looked up): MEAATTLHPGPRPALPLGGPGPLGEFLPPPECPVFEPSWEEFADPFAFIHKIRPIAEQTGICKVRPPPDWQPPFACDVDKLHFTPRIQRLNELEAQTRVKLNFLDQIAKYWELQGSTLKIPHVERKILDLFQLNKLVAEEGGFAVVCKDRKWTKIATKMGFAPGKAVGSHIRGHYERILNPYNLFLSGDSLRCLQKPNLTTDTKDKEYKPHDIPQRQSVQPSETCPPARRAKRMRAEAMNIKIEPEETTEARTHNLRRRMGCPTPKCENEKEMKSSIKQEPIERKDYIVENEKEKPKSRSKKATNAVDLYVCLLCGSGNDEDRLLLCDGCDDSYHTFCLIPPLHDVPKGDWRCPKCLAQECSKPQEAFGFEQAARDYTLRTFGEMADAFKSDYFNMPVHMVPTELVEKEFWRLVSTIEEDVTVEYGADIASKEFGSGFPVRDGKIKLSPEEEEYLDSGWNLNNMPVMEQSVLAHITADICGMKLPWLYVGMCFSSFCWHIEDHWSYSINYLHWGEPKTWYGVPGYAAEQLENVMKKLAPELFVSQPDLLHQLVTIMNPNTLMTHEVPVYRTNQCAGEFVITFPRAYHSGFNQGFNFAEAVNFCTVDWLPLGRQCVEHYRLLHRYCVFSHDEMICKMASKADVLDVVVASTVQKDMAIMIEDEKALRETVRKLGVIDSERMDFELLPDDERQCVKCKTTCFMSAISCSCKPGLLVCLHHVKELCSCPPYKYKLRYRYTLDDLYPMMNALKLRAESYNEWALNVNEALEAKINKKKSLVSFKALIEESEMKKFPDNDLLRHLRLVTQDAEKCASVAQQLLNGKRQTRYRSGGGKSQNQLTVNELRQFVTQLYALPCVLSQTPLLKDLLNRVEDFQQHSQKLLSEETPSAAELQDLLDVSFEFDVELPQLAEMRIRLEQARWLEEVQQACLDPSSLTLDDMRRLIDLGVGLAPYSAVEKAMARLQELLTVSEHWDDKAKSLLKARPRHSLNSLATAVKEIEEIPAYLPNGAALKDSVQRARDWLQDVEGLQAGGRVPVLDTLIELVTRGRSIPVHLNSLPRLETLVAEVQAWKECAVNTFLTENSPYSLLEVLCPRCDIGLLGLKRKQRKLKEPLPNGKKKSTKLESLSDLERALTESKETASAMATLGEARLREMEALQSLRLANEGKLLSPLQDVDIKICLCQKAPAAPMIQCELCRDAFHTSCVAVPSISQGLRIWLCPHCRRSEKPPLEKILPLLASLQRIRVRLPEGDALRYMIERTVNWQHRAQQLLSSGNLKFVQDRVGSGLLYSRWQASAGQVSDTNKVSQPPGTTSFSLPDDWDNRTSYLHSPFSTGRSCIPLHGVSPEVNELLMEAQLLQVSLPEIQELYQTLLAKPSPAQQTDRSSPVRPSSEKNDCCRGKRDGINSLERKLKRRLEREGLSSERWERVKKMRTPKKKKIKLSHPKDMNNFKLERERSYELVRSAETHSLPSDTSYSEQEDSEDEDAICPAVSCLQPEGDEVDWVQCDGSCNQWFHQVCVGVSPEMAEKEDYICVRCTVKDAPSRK
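KDM5BΔAP (200 nM final) in 50 mM HEPES pH 7.5, 0.01% Tween-20 was preincubated 10 min at RT with compound over a concentration range. Substrate mix (H3K4me3 12.5 µM, α-KG 25 µM, Fe²⁺, ascorbate, NAD⁺, FDH) was added, and NADH fluorescence change over 30 min gave dose-response curves.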
* hit, by the source's call; i = inactive; ! = repeats disagree. Potency means the concentration at half of the fitted maximal effect.

SMILES	KDM5B inhibitor
CCS(=O)(=O)N1CCCC(C(=O)NCc2ccncc2)CCNC(=O)CC1 (stereo not drawn)	i
O=S1(=O)C[C@H](N2CCN(Cc3ccc4c(c3)OCO4)CC2)[C@@H](S(=O)(=O)c2ccccc2)C1	i
O=C(Cn1nc(-c2cccs2)ccc1=O)NC1CCCc2c1[nH]c1c(Cl)cccc21 (stereo not drawn)	i
COCCNc1ncccc1-c1noc([C@@H]2CCCN2Cc2cc(OC)c(OC)c(OC)c2)n1	31.6µM*
Cc1ccc(CCNC(=O)c2cc(-c3ccc(Cl)cc3)n[nH]2)cc1	i
COCCNc1ccc(-c2noc([C@@H]3CCCN3C3CCC3)n2)cn1	i
Cc1cc(F)ccc1NC(=O)Cn1cnc2c1c(=O)n(C)c(=O)n2C	i
CC(C)(C)OC(=O)N1CCC(c2c(C(=O)NCCc3ccccc3)cnn2-c2ccc(F)cc2)CC1	i
C[C@@H]1CN(C2CCN(Cc3cnn(C)c3C3CC3)CC2)C[C@H](C)O1	i
O=c1c2cc(-c3ccc(F)cc3)nn2ccn1CC(O)c1ccc(F)cc1 (stereo not drawn)	20µM*
COCCNc1ncccc1-c1noc([C@@H]2CCCN2Cc2ccccn2)n1	31.6µM*
CCOc1ccc(NC(=O)Cn2ncn3nc(-c4cc(C)ccc4C)cc3c2=O)cc1	i
COc1ccc(-c2nc3c([nH]2)CC(C)(C)CNC3=O)cc1OC	31.6µM*
CCCNc1c(NC(=O)Nc2ccc(C)cc2)c(=O)oc2ccccc12	i
CCN(c1ccc2sc(C(=O)NCCC(C)C)cc2c1)S(C)(=O)=O	i
CCCNC(=O)C1=CC(c2cccs2)=NS(=O)(=O)N1C	i
Cc1noc(C)c1C(=O)N1CCc2nn(C)c(=O)n2CC1	i
O=C(Nc1cccc(C(F)(F)F)c1)c1nc2c(o1)CCN(Cc1nccs1)CC2	i
O=C(Nc1cccc(Cl)c1)c1cnc2c(c1)N(Cc1ccccc1)CCC2	35.5µM*
N#Cc1nc(/C=C/c2ccc(F)cc2)oc1NCc1ccccc1	i
CC(C)(C)c1ccc(-c2nc(C#N)c(N3CCCCC3)o2)cc1	i
O=C(/C=C/c1ccccc1)N1CCC(c2nc3ccccc3o2)CC1	i
O=C(NCc1ccccc1)c1nc2c(o1)CCN(Cc1ccc(F)c(Cl)c1)CC2	28.2µM*
COc1cccc(NC(=O)c2ccc(-c3nc(COc4ccc(C)cc4)c(C)o3)cc2)c1	i
O=C(c1cnn(-c2ccccc2)c1)N1CC[C@H](N2CCOCC2)[C@H](CCCO)C1	i
SMILES	KDM5B inhibitor
CC(=O)N1CCC(C(=O)NC[C@@H]2C=C(C)[C@H](CC(=O)N(C)Cc3ccccc3)C[C@H]2C(C)C)CC1	i
COc1ccc(NC(=O)c2ccc3c(c2)OCC(=O)N3)cc1	i
COCc1ccc2c(c1)c(OC(C)(C)C(=O)NCc1ccncc1)nn2Cc1cccc(OC)c1	i
O=C(NCc1cccc(F)c1)c1ccc(-n2cnc3cccnc32)cc1	i
Cc1nc(NCc2ccco2)sc1C(=O)NCC(C)C	i
CC(=O)N[C@H](C)c1onc(-c2ccc(Cl)cc2)c1C(=O)O	i
O=C(CC1CCCC1)NCCc1noc(-c2cccnc2)n1	i
CN(C)CC1(O)CCC2(CCN(C(=O)c3nccc4ccccc34)CC2)CC1	i
COc1cc2c(cc1OC)-c1c(c(C(=O)NCCN(C)C)nn1-c1ccccc1)C2	i
CC(C)(C)C(=O)NCCc1noc(C2CC2)n1	i
Cn1nc(-c2nncn2CC2CC2)c2c1CCN(C(=O)c1n[nH]c3ccccc13)C2	20µM*
O=c1ncn(Cc2ccccc2)c2ccc(-c3ccsc3)nc12	35.5µM*
Cc1ccc(-c2cc(C(F)F)n3ncc(C#N)c3n2)cc1	i
Cc1ccc(-c2nc(SCc3cc(=O)n4nc(C5CC5)sc4n3)n[nH]2)cc1	i
Cc1cccc(C)c1-c1nc(C(=O)NCc2ccc3c(c2)OCO3)n2ccccc12	28.2µM*
CN(Cc1ccc2nonc2c1)Cc1cc2n(n1)CCN(S(C)(=O)=O)C2	i
CN(CC(=O)N1CCc2c(c(-c3nncn3CC3CC3)nn2C)C1)S(=O)(=O)c1cnc[nH]1	22.4µM*
Cc1noc(C)c1[S+](=O)([O-])N1CCn2cc(C(=O)NCc3ccc(Cl)nc3)nc2C1	i
C[N+]1(Cc2c(Cl)cccc2Cl)CCN(/C=C/C(=O)C(F)(F)F)CC1	i
O=C1Nc2ccc(-c3ccccc3F)cc2C(=O)N2CC[C@H](NS(=O)(=O)c3cccs3)[C@@H]12	i
COc1ccc(-c2noc([C@@H]3CCCN3C(=O)c3ccc(F)cc3)n2)cc1OC	i
Cn1c(CO[C@H]2CN(Cc3cnc4ccccc4c3)C[C@H]2F)nc2ccccc21	i
COc1ccc(-c2cc3ccc(OCCN4CCN(CCO)CC4)cc3oc2=O)cc1	i
Cc1ccc(-c2c(C(F)(F)F)nn3c(N4CCN(CCO)CC4)cc(C)nc23)cc1	i
COC(=O)C1CCN(C(=O)CC[C@H]2CNC(=O)[C@@H]3[C@@H](CCN3C(C)C)N2C)CC1	i
SMILES	KDM5B inhibitor
N#CC1CCN(C(=O)c2ccc3nnc(-c4cccc(OC(F)(F)F)c4)n3c2)CC1	i
CN(C)C(=O)c1ccc2c(c1)n(Cc1ccc(F)cc1)c(=O)c1ccnn12	28.2µM*
Cn1c(CNC(=O)c2cccc(C3CCNC3)c2)nc2ccccc21 (stereo not drawn)	i
CN(CC(=O)N[C@H]1[C@H]2CCO[C@H]2[C@@H]1N(C)C)Cc1ccc(F)cc1	i
Cc1cc(CN(C)C(=O)c2cc(CN3CCC(Cc4ccccc4)CC3)on2)n[nH]1	i
CC(=O)N1CCN(C(=O)c2c[nH]c3ncccc23)CC1	i
CCn1nccc1C(=O)N1CCC(Cc2ccc(C(N)=O)cc2)CC1	i
O=C([C@@H]1C[C@H](F)CN1S(=O)(=O)c1ccc(Cl)s1)N1CCCCC1	i
O=C1N(Cc2ccc(F)cc2)C[C@H]2CN(Cc3cnc4ccccc4c3)CCN12	i
CC(SCc1cccc(C#N)c1)C(=O)NC(C)(C)C (stereo not drawn)	i
COc1ccccc1OCCNC(=O)CC1=C2CCCCC2N(Cc2ccccc2)C1=O (stereo not drawn)	i
CCNC(=O)N[C@@H]1C=C[C@@H](c2c(C)nn(-c3ccc(C(C)C)cc3)c2C)C1	i
CN1C(=O)[C@@H]2C[C@@H](CN2Cc2ccc(OC(F)(F)F)cc2)Oc2ccccc21	i
COC(=O)N1CCn2c(nn(-c3ccc([N+](=O)[O-])cc3)c2=O)C1	i
Cn1c(=O)c2c(ncn2CCCNC2=NCCC2)n(C)c1=O	i
COCc1ccc2c(c1)c(OC(C)(C)C(=O)Nc1ccc(OC)cc1)nn2Cc1cccnc1	i
CC(=O)Nc1cccc(-c2csc(Nc3ccccc3C)n2)c1	i
CCn1ccnc1CNC(=O)c1cc(OC)ccc1OC1CCN(C(=O)C2CC2)CC1	28.2µM*
Cc1cnc(C(=O)N2CCCC(c3nc(C4CCOCC4)no3)C2)cn1 (stereo not drawn)	31.6µM*
COc1cc(NC(=O)Cn2cccc2-c2nc(-c3ccc(F)cc3)no2)cc(OC)c1	i
O=C(NCc1ccc(Cl)nc1)c1ccc2cncn2c1	35.5µM*
CCOc1ccc2c(c1)cc(C(=O)Nc1cc(C)ccc1F)n2C	i
CC(NC(=O)c1ccc2c(c1)OCO2)c1cccc(C(F)(F)F)c1 (stereo not drawn)	i
COC[C@@H]1CN(c2ncccn2)C[C@H]1C(=O)NCCn1cccn1	20µM*
COCCNC(=O)[C@@H]1C[C@H](Oc2ccccc2)CN1C(=O)c1ccc2ccccc2n1	i
O=C(N[C@H]1CCN2C(=O)N(c3cccc4nsnc34)C(=O)[C@@H]2C1)c1ccc(F)c(Cl)c1	31.6µM*
COCCOc1ncccc1-c1noc([C@@H]2CCCN2Cc2ccc(S(C)(=O)=O)cc2)n1	i
O=C1CCN(C(=O)c2cccnc2)CCCC(C(=O)N2CCN(Cc3ccccc3F)CC2)CCN1 (stereo not drawn)	i
COCCNc1cc(-c2ccc(F)cc2)nc2c(C)noc12	i

Screens (PubChem)
